Measured values published in PubChem BioAssay (NCI).
This is part of a sample that, as a whole, favours compounds with a hit. Of some 79,000 tested, about 15% had one in any assay. Activity calls are given as the source filed them. Rule as the data show it: active = growth inhibition above about 70%; inactive = the rest. Where a SMILES comes first, the peptide text is derived from it. [ ]: non-standard residue; d: D form. pGlu = O=C1CC[CH](C(=O)O)N1

Experiment: NCI Yeast Anticancer Drug Screen. Data for the rad50 strain (AID 155);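 also: 0% = growth of vehicle-only cultures of the same strain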
Settings: S. cerevisiae rad50 strain growth inhibition; at 50.0 µM; hits give high values
How it was run: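 Growth of the mutant yeast was measured after compound exposure and referenced to vehicle-treated cultures.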

Row | Compound | growth inhibition
1 | N/N=C(/c1ccc(Cl)cc1)N1CCOCC1 | 15.4% (inactive)
2 | CCN(CC)CN1C(=O)C2C3C=CC(C2C1=O)C1C2C(=O)N(CN(CC)CC)C(=O)C2C31 (stereo not given) | 2.8% (inactive)
3 | Cc1ccc(C)c(NC(=O)CCC(=O)C(C#N)c2nc3ccccc3s2)c1 (stereo not given) | 25.9% (inactive)
4 | CCOC(=O)C(NC(N)=O)C(=O)OCC | -1.05% (inactive)
5 | CC(NC(=O)C(Cc1cnc[nH]1)NC(=O)C1CCC(=O)N1)C(N)=O (stereo not drawn) ([pGlu]-His-Ala-NH2; configuration not given here) | -15.4% (inactive)
6 | CC(=O)Nc1c(C)cccc1[N+](=O)[O-] | 5.35% (inactive)
7 | CCCC(C)C1(CCC)C(=O)N=C(N)N=C1N (stereo not given) | 3.8% (inactive)
8 | CC(=O)C1=C(O)C(Cc2ccccc2)NC1=O (stereo not given) | 11.9% (inactive)
9 | CC(=O)OC1CCC2C(C)(CCC3C2(C)CCC2(C)C4CC(C)(C)CCC4(C)CCC32C)C1C (stereo not given) | -15.1% (inactive)
10 | COC(=O)c1ccccc1C(=O)c1ccccc1 | -2.5% (inactive)
11 | COc1c2c(cc3c(CCc4ccccc4)cc(=O)oc13)CCC(C)(C)O2 | -5.95% (inactive)
12 | CCOC(=O)C(=O)N1Cc2cc3c(cc2C2CC(O)C(O)CC21)OCO3 (stereo not given) | -8.2% (inactive)
13 | OC1=CC(C2CCCCC2)CC(O)=C1 (stereo not given) | 2.95% (inactive)
14 | c1ccc(-c2csc3[n+]2CCN3)cc1 | 18.6% (inactive)
15 | NNC(=O)CNC(=O)c1ccccc1 | 11.5% (inactive)
16 | CCOC(=O)CC1(C)c2nc(NC(C)=O)sc2Cc2sc(NC(C)=O)nc21 | -2.2% (inactive)
17 | CON(C)c1nc(N(C)C)nc(N(C)C)n1 | -1.65% (inactive)
18 | Nc1cc2[nH]cnc2c(=O)[nH]1 | 27.4% (inactive)
19 | COCCNc1cncc(C(N)=O)c1 | 15% (inactive)
20 | Nc1nc(N)[n+]([O-])c(N)c1NCO | -4.85% (inactive)

Row | Compound | growth inhibition
21 | COc1ccc(/C=C(\C2=NC(=O)CS2)c2nc3ccccc3[nH]2)cc1 | -0.35% (inactive)
22 | Cc1ccc(-c2c(C#N)c(-c3ccccc3)c(C#N)c(=O)n2NS(=O)(=O)c2ccc(C)cc2)cc1 | 3.65% (inactive)
23 | CN(Nc1ccnc(=O)[nH]1)c1ccccc1 | -35.9% (inactive)
24 | COc1ccc(-c2c3c([nH]c(=S)c2C#N)CCC3)cc1 | 8.65% (inactive)
25 | CCOC(=O)C(C(=O)OCC)C(=O)c1cc(OC)c(OC)c(OC)c1 | 4.55% (inactive)
26 | CN1C/C(=C\C=C\c2ccccc2)C(=O)/C(=C/C=C/c2ccccc2)C1 | 66.7% (inactive)
27 | C=C1C(=O)O[C@H]2[C@H]1[C@@H](OC(=O)C=C(C)C)CC1=C[C@@H](C[C@@]3(C)O[C@@H]23)OC1=O | -7.45% (inactive)
28 | C/C(=C/CNc1ncnc2c1ncn2CCC(=O)O)CO | -22.4% (inactive)
29 | O=c1[nH]c(=O)n(C2OC(CO)C(O)C2O)cc1OCc1ccccc1 (stereo not given) | -31.8% (inactive)
30 | C/C(=N/O)c1c[n+]([O-])ccn1 | -3.9% (inactive)
31 | COc1ccc2oc(=N)c(C(N)=S)cc2c1 | 28% (inactive)
32 | Cn1c(-c2ccccc2)c2c(=O)oc3ccccc3c2c1-c1ccccc1 | -14.6% (inactive)
33 | O=[N+]([O-])c1ccc(C=Nc2ccccc2)cc1 | 41.1% (inactive)
34 | COc1cc([N+](=O)[O-])cc2c1OC1(C=C2)Oc2ccccc2N1C (stereo not given) | -36.1% (inactive)
35 | COc1ccc2nc3cc([N+](=O)[O-])ccc3c(Nc3ccc(S(=O)(=O)N=C(N)N)cc3)c2c1 | 59.8% (inactive)
36 | CN(C)c1ccc(N=Nc2ccc(S(=O)(=O)O)cc2)cc1.CN(C)c1ccc(N=Nc2ccc(S(=O)(=O)O)cc2)cc1.[NH-]C1CCCCC1[NH-].[Pt+2] | 24.2% (inactive)
37 | CC1c2ncnc(N)c2CN1C(=O)c1ccccc1 (stereo not given) | 4.55% (inactive)
38 | CC(=O)c1cccc(C(C)=O)c1N=Cc1ccc(Cl)cc1 | -30.3% (inactive)
39 | O=C(/C=C\c1ccccc1)c1ccc(-c2ccc([N+](=O)[O-])cc2)cc1 | 10.4% (inactive)
40 | CC(NC(=O)OC(C)(C)C)C(=O)C(N)=O (stereo not given) | -16.2% (inactive)
